Hits are enriched below; roughly 7.5% of the tested compounds scored in any of these assays.
ELG1 genotoxic – qHTS screen for small molecules that induce genotoxicity in human embryonic kidney (HEK293T) cells expressing luciferase-tagged ELG1. HEK293T ELG1-luciferase reporter, luminescence, 16 h. Potency, µM (titrated, usually from 46 µM), without a hit: at the top dose activity change, positive = activation, actives largely listed as activators. 330,000 compounds, 1.3% hits; further: % of control where 0% means no effect; nearly all actives have a fitted effect of over 60% in size
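Quantitative HTS format in 1536-well plates. HEK293T ELG1-luciferase reporter cells receive test compound and are incubated 16 hr at 37 °C, 5% CO2; ONE-Glo added, 30 min room temperature, then luminescence read.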
Rab9 prom act – qHTS Assay for Rab9 Promoter Activators. AID 485297, 2010. 320,000 compounds, 2.8% hits. Huh7 Rab9 promoter-luciferase reporter, luminescence, 24 h. Potency, µM (highest dose often 9.22 µM), for inactives: top-dose activation, negative = inhibition, most hits filed as activators; further: % of control where 0% means no effect; nearly all actives have a fitted effect of over 60% in size
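Rab9 promoter-driven luciferase in stably transfected Huh7 cells; 1500 cells/well rested 2 h, exposed to compound in DMSO for 24 h at 37 °C, 5% CO2. Luminescence read 10 min after adding luciferase reagent at ambient temperature.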
NPC1 prom act – qHTS Assay for NPC1 Promoter Activators; Huh7 NPC1 promoter luciferase reporter, 24 h; Potency, µM (doses to about 9.22 µM), for inactives: top-dose activation, actives largely listed as activators; 320,000 compounds, 2.4% hits; AID 485313, 2010; further: % of control where 0% means no effect; nearly all actives have a fitted effect of over 60% in size
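Huh7 reporter cells (NPC1 promoter driving luciferase) are dosed with compound for 24 h at 37 °C, 5% CO2; luciferase detection reagent is then added and luminescence measured after 10 min at ambient temperature.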
FLuc counter – qHTS profiling assay for firefly luciferase inhibitor/activator using purifed enzyme and Km concentrations of substrates (counterscreen for miR-21 project). Luciferin 4-monooxygenase (Photinus pyralis), P08659. purified FLuc, Km substrates, luminescence inhibition. Potency, µM (doses to about 57.5 µM), without a hit: top-dose activity change, negative = inhibition, most hits filed as inhibitors. 360,000 compounds, 6.9% hits;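 further: plate controls were vehicle for no effect and reference inhibitor for full effect; nearly all actives have a fitted effect of over 55% in size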
Target sequence (P08659 whole entry, looked up): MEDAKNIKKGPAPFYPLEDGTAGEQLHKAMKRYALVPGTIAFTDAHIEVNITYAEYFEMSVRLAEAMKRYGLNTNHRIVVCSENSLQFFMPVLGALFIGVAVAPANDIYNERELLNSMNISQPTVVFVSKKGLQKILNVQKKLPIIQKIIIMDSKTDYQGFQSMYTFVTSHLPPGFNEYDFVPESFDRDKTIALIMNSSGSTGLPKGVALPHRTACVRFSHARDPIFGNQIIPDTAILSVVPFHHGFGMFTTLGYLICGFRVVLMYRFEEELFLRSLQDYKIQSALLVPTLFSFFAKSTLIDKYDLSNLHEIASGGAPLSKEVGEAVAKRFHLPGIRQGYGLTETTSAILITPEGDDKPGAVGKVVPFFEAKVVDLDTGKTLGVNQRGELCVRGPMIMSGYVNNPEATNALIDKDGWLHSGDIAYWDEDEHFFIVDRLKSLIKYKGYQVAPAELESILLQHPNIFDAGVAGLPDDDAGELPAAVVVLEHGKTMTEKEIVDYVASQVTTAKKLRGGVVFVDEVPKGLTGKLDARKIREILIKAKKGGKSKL
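Purified P. pyralis luciferase (10nM final) with 10uM D-luciferin and 10uM ATP (Km levels) in 50mM Tris acetate pH 7.5, 10mM Mg acetate, 0.01% Tween-20, 0.05% BSA; qHTS 6-point titration, ~60 µM downward; luminescence read.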
SMN2 splice enh – qHTS Assay for Enhancers of SMN2 Splice Variant Expression; HEK293 SMN2-luciferase splicing reporter, luminescence, 30-36 h; Potency, µM (doses to about 46.1 µM), without a hit: at the top dose activity change, positive = activation, actives largely listed as activators; 210,000 compounds, 2.8% hits; further: % of control where 0% means no effect; nearly all actives have a fitted effect of over 55% in size
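HEK293 cells carry an SMN2 minigene-luciferase reporter in which exon 7 inclusion puts luciferase in frame. Cells were seeded at 2000 cells/well, attached for 10-12 hours, then exposed to compounds for 30-36 hours at 37C before ONE-Glo luminescence.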
The depositor's hits bear a star; ? = inconclusive; · = no result shown. The call rests on the fitted dose curve; in most records, active means well fitted curve in the direction sought with a large enough effect; inconclusive means small, poorly fitted or top-dose-only effect, or another doubt; inactive means no such curve, though single readings can be large; an effect the other way counts as inactive or inconclusive. Potency means the concentration at half of the fitted maximal effect.

SMILES	ELG1 genotoxic	Rab9 prom act	NPC1 prom act	FLuc counter	SMN2 splice enh
CCNC(=S)N1CCC(n2cnc3ccccc32)CC1	-8%	-1%	2%	3%	0%
COCCn1c(C(=O)N2CCCC2)cc2c1C[C@H]1CN(C(=O)c3ccccc3)[C@@](Cc3ccc(OC)cc3)(C(=O)OC)[C@@H]21	·	·	·	·	-1%
COc1cc(/C=C2\C(=N)N3N=C(S(C)(=O)=O)SC3=NC2=O)ccc1OCCOc1ccccc1C	1%	-1%	-3%	-4%	·
Cc1ccc(C(=O)N/N=C/c2ccc(-c3cccc(Cl)c3)o2)cn1	-6%	-1%	-6%	?	·
C(=N\Nc1ccccc1)/c1ccc(N2CCOCC2)cc1	?	2.8µM*	3.2µM*	7.6µM*	18µM*
COc1ccccc1C/C(N)=N/OC(=O)/C=C/c1ccccc1	2%	15%	-1%	?	6%
Nc1ccc(O)cc1C(=O)OCC(=O)c1ccc(C2CCCCC2)cc1	?	3%	-6%	2.7µM*	-30%
CC(=O)Oc1ccc(C(=O)Nc2cccc(C(=O)NC(C)(C)C)c2)cc1	1%	-8%	2%	19µM*	-23%
CC(=O)Nc1cccc(C(=O)/C=C/c2ccco2)c1	7%	21%	?	19µM*	2%
CCOc1ccc(C(=O)Nc2cccc(-c3nc4ccccc4[nH]3)c2C)cc1[N+](=O)[O-]	-2%	2%	-3%	9.5µM*	-10%
Cc1ccc2c(c1)c1c(n2C)C(C(N)=O)CCC1 (configuration not stated)	3%	-2%	-1%	0%	-2%
O=C(Cc1ccccc1F)Nc1nc(-c2ccc(F)c(F)c2)cs1	-24%	?	4%	13µM*	·
O=C(CCSc1ccccc1)Nc1nc2c(s1)CCCC2	23µM*	28%	30%	19µM*	8%
O=C(Nc1ccccc1)c1ccc(Br)o1	17%	15%	16%	?	20%
Cc1cc(CN2CCCC(C(=O)Nc3ccc(-c4nc5ccccc5[nH]4)cc3)C2)n[nH]1 (configuration not stated)	19%	?	?	15µM*	·
O=S(=O)(c1ccc(OCc2nc3ccccc3s2)c(Cl)c1)N1CCOCC1	9.2µM*	?	?	-19%	19%
Cc1ccc(C(=O)N(C)CC(=O)Nc2cccc(F)c2)cc1S(=O)(=O)N1CCCCC1	-3%	0%	-1%	4%	·
COc1ccc(-c2nsc(NC(=O)c3ccccc3Br)n2)cc1	·	·	·	17µM*	13%
Nc1nc2c(-c3ccc(Br)cc3)nnn2c2ccccc12	12µM*	0.63µM*	1µM*	0.43µM*	·
Cc1c(C(=O)Nc2ccc3c(c2)OCCO3)sc2ncnc(N3CCCCC3C)c12 (configuration not stated)	-11%	-1%	-2%	11µM*	·
CC1=C(C(=O)Nc2ccccc2)C(c2sccc2C)n2nnnc2N1 (configuration not stated)	0%	-2%	-3%	4%	-15%
CCC(=O)Nc1cnc(NC(=O)c2cccc(F)c2)cc1C	?	0.71µM*	1.6µM*	9.5µM*	11µM*
Cc1nc(-c2ccc(NC(=O)c3ccccc3)cc2)cs1	-14%	-14%	-7%	-1%	·
COc1ccccc1CNC(=O)CCN=C1NS(=O)(=O)c2ccccc21	-3%	-4%	0%	3%	·
Fc1ccc(CSc2ccc(-c3cccs3)nn2)cc1	?	?	?	?	5µM*
N/C(=N\OC(=O)c1ccco1)c1cccnc1	?	-2%	7%	?	7%
O=C(CCCOc1ccc(Cl)cc1)N1CCCCCC1	16µM*	12%	12%	-3%	20%
